Records with an inconclusive call do not appear. For part of these data: Results with a measured potency or affinity are listed apart. Calls of active or inactive are those of the source.
Assays:
[1] = Ebola virus entry assay, blue channel fluorescence
[2] = Ebola virus entry assay, reporter ratio channel; AC50: Channel type: primary unless noted; outcome: Channel type: primary unless noted
[3] = Ebola virus entry reporter assay, green channel fluorescence
[4] = Ebola virus entry cell assay, ratio channel
[5] = High-throughput drug toxicity screening in the BPDCN cell line Gen2.2 (AID 1224824); conditions: Gen2.2 BPDCN cells; at 45.8 µM (top of the series)
Procedure, shortened: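 CellTiter-Glo luminescence after 48 h compound exposure of Gen2.2 cells; percent activity set with DMSO as 100% and bortezomib (9.2 uM final) as 0%. Cells seeded at 500 per well, RPMI + 10% FBS, 37 °C.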

[6] = High-throughput drug toxicity screening in the BPDCN cell line Cal-1 (AID 1224825); conditions: Cal-1 BPDCN cell viability, qHTS; at 45.8 µM (top of the series)
Procedure, shortened: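 Percent activity derived from CellTiter-Glo luminescence, scaling DMSO to 100% and 9.2 uM final bortezomib to 0%. BPDCN Cal-1 cells (500/well, RPMI plus 10% FBS) incubated with compounds 48 hours at 37C before reading.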

[7] = qHTS assay for measurement of the activity of small molecule inhibitors on Zika virus induced Caspase-3 activity in human astrocytoma cells (AID 1224859; active = well fitted curve in the direction sought with a large enough effect; an effect the other way counts as inactive or inconclusive); conditions: SNB-19 ZIKV-induced caspase-3/7, luminescence, 6 h; series mostly up to 45.7 µM
Procedure, shortened: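 A cell-based luminescent caspase-3/7 assay used SNB-19 cells infected with ZIKV (2 FFU/cell) for 6 h following 1 h compound pretreatment.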

[8] = qHTS Screen of the MIPE 4.0 Collection Against Ewings Sarcoma (EW8) (AID 1259255; active = well fitted curve in the direction sought with a large enough effect; an effect the other way counts as inactive or inconclusive; note: nearly all actives have a fitted effect of over 35% in size; note: potency is the fitted concentration of half-maximal effect); conditions: EW8 Ewing sarcoma viability, CellTiter-Glo, 48 h; series mostly up to 45.8 µM
Procedure, shortened: (§1)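 After a 4 h attachment period in RPMI/5% FBS, cells were pin-dosed with test compounds; DMSO served as negative and 9.2 uM bortezomib (final) as positive control. Luminescent CellTiter-Glo signal at 48 h defined viability.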

[9] = qHTS assay to identify small molecule inhibitors of chordoma cells - UCH-1 (AID 1259355; active = well fitted curve in the direction sought with a large enough effect; an effect the other way counts as inactive or inconclusive; note: nearly all actives have a fitted effect of over 55% in size); conditions: UCH-1 chordoma viability, CellTiter-Glo, 48 h, combination; series mostly up to 46.1 µM
Procedure, shortened: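 800 cells/well, overnight attach; compounds pinned at 15 concs, then auranofin/camptothecin/doxorubicin/rubitecan/topotecan combo added; 48hr 37 C, 5% CO2; CellTiter-Glo, 30min RT, luminescence.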

[10] = qHTS assay to identify small molecule inhibitors of chordoma cells - UCH-2 (AID 1259356; active = well fitted curve in the direction sought with a large enough effect; an effect the other way counts as inactive or inconclusive); conditions: UCH-2 chordoma viability, CellTiter-Glo ATP luminescence, 48 h; series mostly up to 46.1 µM
[11] = Ebola virus entry assay, blue channel (ratio component)
[12] = Immunotoxin (HA22) sensitization/mitigation study. Vehicle arm (PBS) (AID 1159510); conditions: cancer cells viability with PBS vehicle (HA22 study); series mostly up to 46.1 µM; note: potency is the fitted concentration of half-maximal effect
[13] = Immunotoxin (SS1P) sensitization/mitigation study. Vehicle arm (DMEM) (AID 1159513); conditions: cell viability with vehicle (DMEM); series mostly up to 46.1 µM; note: potency is the fitted concentration of half-maximal effect
[14] = qHTS assay for measurement of the activity of small molecule inhibitors on Zika virus induced Caspase-3 activity in human iPSC derived neural progenitor cells (hNPCs) (AID 1224857; active = well fitted curve in the direction sought with a large enough effect; an effect the other way counts as inactive or inconclusive; note: nearly all actives have a fitted effect of over 65% in size); conditions: hNPCs ZIKV-induced caspase-3/7, Caspase-Glo luminescence, 6 h; series mostly up to 45.7 µM
Procedure, shortened: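 In medium with heparin 2 ug/ml and cyclopamine 2 uM, hNPCs (350 cells/well) received compound for one hour and then Zika virus at 2 FFU/cell; caspase activity was measured by Caspase-Glo 3/7 luminescence 6 h post-infection.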

[15] = qHTS Screen of the MIPE 4.0 Collection Against Ewings Sarcoma (RDES) (AID 1259252; active = well fitted curve in the direction sought with a large enough effect; an effect the other way counts as inactive or inconclusive; note: nearly all actives have a fitted effect of over 35% in size; note: potency is the fitted concentration of half-maximal effect); conditions: RD-ES Ewing sarcoma viability, CellTiter-Glo, 48 h; series mostly up to 45.8 µM
Procedure, shortened: as §1

[16] = qHTS Screen of the MIPE 4.0 Collection Against Ewings Sarcoma (TC32) (AID 1259256; active = well fitted curve in the direction sought with a large enough effect; an effect the other way counts as inactive or inconclusive; note: nearly all actives have a fitted effect of over 45% in size); conditions: TC32 Ewing sarcoma viability, CellTiter-Glo, 48 h; series mostly up to 45.8 µM
Procedure, shortened: as §1

[17] = Identifying Small Molecule Inhibitors of Pancreatic Cancer Stem Cells (A2780, Spheroid) (AID 1259357; active = well fitted curve in the direction sought with a large enough effect; an effect the other way counts as inactive or inconclusive;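 note: compound exposure lasted 48 h before the ATP luminescence read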); conditions: Potency: A2780 spheroid viability; series mostly up to 46.1 µM
Procedure, shortened: (§2)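 Viability is scored by CellTiter-Glo luminescence 48 h after dosing, expressed as percent activity against vehicle and no-cell references. Spheroid formats rely on cells cultured 14 days in stem cell media beforehand.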

[18] = Identifying Small Molecule Inhibitors of Pancreatic Cancer Stem Cells (SN12C, Adherent) (AID 1259358; active = well fitted curve in the direction sought with a large enough effect; an effect the other way counts as inactive or inconclusive;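 note: cell survival measured after 48 h of compound exposure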); conditions: viability/growth inhibition; series mostly up to 46.1 µM
Procedure, shortened: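 Adherent (2D) versus sphere (3D) formats; spheres generated 14 d in SCM beforehand. Compound transferred by pin tool after 4 h, 48 h incubation, CellTiter-Glo endpoint.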

[19] = Identifying Small Molecule Inhibitors of Pancreatic Cancer Stem Cells (Panc1, Spheroid) (AID 1259359; active = well fitted curve in the direction sought with a large enough effect; an effect the other way counts as inactive or inconclusive;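 note: compound exposure lasted 48 h before reading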); conditions: Panc1 spheroid cancer stem cell viability; series mostly up to 46.1 µM
Procedure, shortened: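 Monolayer and spheroid cultures are compared. Spheroids form over 14 days in stem cell medium on hydrogel-coated low-attachment plates, then are exposed to compound for 48 h before CellTiter-Glo luminescence.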

[20] = Identifying Small Molecule Inhibitors of Pancreatic Cancer Stem Cells (SN12C, Spheroid) (AID 1259360; active = well fitted curve in the direction sought with a large enough effect; an effect the other way counts as inactive or inconclusive); conditions: Potency: SN12C spheroid viability; series mostly up to 46.1 µM
Procedure, shortened: as §2

C=C[C@H]1CN2CC[C@H]1C[C@@H]2[C@@H](O)c1ccnc2ccc(OC)cc12
inactive: outcome [1] | outcome [3] | outcome [4]
active: AC50 [2] 35.5 µM

CC[C@@H](CO)NC(=O)[C@@H]1C=C2c3cccc4c3c(cn4C)C[C@H]2N(C)C1
inactive: outcome [1] | outcome [2] | outcome [4]

COc1ccc(C(CN(C)C)C2(O)CCCCC2)cc1 (stereo unspecified)
171%: cell viability, % of control (lower = more cytotoxic) [5]
active: AC50 [2] 39.8 µM | Potency [8] 26.4 µM
107%: viability (% of control) [6]
inactive: outcome [1] | outcome [3] | outcome [4] | outcome [7] | Potency [9] | Potency [10]

Cn1c(CCCC(=O)O)nc2cc(N(CCCl)CCCl)ccc21
inactive: outcome [1] | outcome [2] | outcome [11] | outcome [4] | Potency [12] | Potency [13] | Potency [14] | outcome [7] | Potency [16] | Potency [9] | Potency [10] | Potency [17] | Potency [18] | outcome [19] | Potency [20]
6.62%: viability (% of control) [6]
active: Potency [15] 26.4 µM
53.7%: cell viability, % of control (lower = more cytotoxic) [5]

C[N+]1(C)CCC(OC(=O)C(O)(c2ccccc2)C2CCCC2)C1 (stereo unspecified)
inactive: outcome [1] | outcome [2] | outcome [11] | outcome [4]

O=C(O)c1ccc(-n2nc(-c3ccccc3O)nc2-c2ccccc2O)cc1
inactive: outcome [1] | outcome [2] | outcome [3] | outcome [4]

CN(C)C(=N)N=C(N)N
inactive: outcome [1] | outcome [2] | outcome [11] | outcome [4] | Potency [12] | Potency [13]

COc1cc2nc(N(C)CCCNC(=O)C3CCCO3)nc(N)c2cc1OC (stereo unspecified)
active: AC50 [2] 35.5 µM
inactive: outcome [1] | outcome [3] | outcome [4]

CN(C)c1ccc(O)c2c1C[C@H]1C[C@H]3[C@H](N(C)C)C(=O)C(C(N)=O)=C(O)[C@@]3(O)C(=O)C1=C2O
inactive: outcome [1] | outcome [2] | outcome [11] | outcome [4]

Nc1ccc(O)c(C(=O)O)c1
active: AC50 [2] 31.6 µM
inactive: outcome [1] | outcome [3] | outcome [4]

CN(C/C=C/C#CC(C)(C)C)Cc1cccc2ccccc12
inactive: outcome [1] | outcome [3] | outcome [4]
active: AC50 [2] 35.5 µM

CCC(C(N)=O)N1CCCC1=O (stereo unspecified)
inactive: outcome [1] | outcome [2] | outcome [11] | outcome [4] | Potency [14] | outcome [7] | Potency [9] | Potency [10]

CCCCCOC(=O)Nc1nc(=O)n([C@@H]2O[C@H](C)[C@@H](O)[C@H]2O)cc1F
inactive: outcome [1] | outcome [2] | outcome [11] | outcome [4]

CCCC(C)(COC(N)=O)COC(=O)NC(C)C (stereo unspecified)
inactive: outcome [1] | outcome [2] | outcome [11] | outcome [4] | outcome [7] | Potency [15] | Potency [8] | Potency [16] | Potency [9] | Potency [10]
386%: cell viability, % of control (lower = more cytotoxic) [5]
110%: viability (% of control) [6]

CNS(=O)(=O)CCc1ccc2[nH]cc(C3CCN(C)CC3)c2c1
inactive: outcome [1] | outcome [2] | outcome [11] | outcome [4]

CCc1ccc(CCOc2ccc(CC3SC(=O)NC3=O)cc2)nc1 (stereo unspecified)
inactive: outcome [1] | outcome [2] | outcome [3] | outcome [4]

CC(COc1ccccc1)N(CCCl)Cc1ccccc1 (stereo unspecified)
inactive: outcome [1] | outcome [3] | outcome [4]
active: AC50 [2] 17.8 µM

Nc1ccn([C@@H]2O[C@H](CO)[C@@H](O)C2(F)F)c(=O)n1
active: Potency [12] 0.0121 µM
inactive: outcome [1] | outcome [2] | outcome [11] | outcome [4]

Cc1ccc(C)c(OCCCC(C)(C)C(=O)O)c1
inactive: outcome [1] | outcome [2] | outcome [3] | outcome [4]

CN1CCN(C(=O)O[C@H]2c3nccnc3C(=O)N2c2ccc(Cl)cn2)CC1
126%: cell viability, % of control (lower = more cytotoxic) [5]
135%: viability (% of control) [6]
inactive: outcome [1] | outcome [2] | outcome [11] | outcome [4] | Potency [14] | outcome [7] | Potency [8] | Potency [16] | Potency [9] | Potency [10]

CN(C)CCc1c[nH]c2ccc(CS(=O)(=O)N3CCCC3)cc12
inactive: outcome [1] | outcome [2] | outcome [11] | outcome [4]

CCn1cc(C(=O)O)c(=O)c2cc(F)c(N3CCNCC3)cc21
inactive: outcome [1] | outcome [2] | outcome [3] | outcome [4]

COc1cc2nc(N3CCN(C(=O)C4CCCO4)CC3)nc(N)c2cc1OC (stereo unspecified)
inactive: outcome [1] | outcome [3] | outcome [4]
active: AC50 [2] 28.2 µM

Cc1nccn1CC1CCc2c(c3ccccc3n2C)C1=O (stereo unspecified)
inactive: outcome [1] | outcome [3] | outcome [4]
active: AC50 [2] 22.4 µM

NC1[C@H]2CN(c3nc4c(cc3F)c(=O)c(C(=O)O)cn4-c3ccc(F)cc3F)C[C@@H]12 (stereo partly specified)
inactive: outcome [1] | outcome [2] | outcome [3] | outcome [4]

O=c1n(CCCN2CCN(c3cccc(Cl)c3)CC2)nc2ccccn12
inactive: outcome [1] | outcome [2] | outcome [11] | outcome [4]

CC(C)C[C@H](NC(=O)[C@H](Cc1ccccc1)NC(=O)c1cnccn1)B(O)O
inactive: outcome [1] | outcome [3] | outcome [4]
active: AC50 [2] 1.26 µM | Potency [12] 0.0037 µM | Potency [13] 0.0148 µM

O=C1[C@H](CC[C@H](O)c2ccc(F)cc2)[C@@H](c2ccc(O)cc2)N1c1ccc(F)cc1
active: AC50 [2] 28.2 µM
inactive: outcome [1] | outcome [3] | outcome [4]

— PubChem BioAssay (NCATS)
